PubChem BioAssay AID1159580 (chemical genetic matrix, 2015)
Screen size: about 5,500 compounds; about 2,000 (36%) were called active. Roughly 18% stayed inconclusive and do not appear here. No stated cut-off is given here; in the data, active means normalized growth mostly below about 0.91 (no sharp cut-off); inconclusive means no clear call, values can overlap the other calls; inactive means mostly above about 0.92. This is one part of the list.

Assay: chemical genetic growth profiling, strain panel (AID 1159580);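 further: tested at 20 µM; growth read once vehicle control cultures reached saturation at 30 °C; 1 = growth at the plate median or of vehicle wells; lower values mean less growth of the strain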
Conditions: S. cerevisiae deletion strains, growth OD
[1] = locus YAL021C, strain ccr4, hits give low values
[2] = locus YAL026C, strain drs2, hits give low values
[3] = locus YAL030W, strain snc1, hits give low values
[4] = locus YBL061C, strain skt5, hits give low values
[5] = locus YBR009C, strain hhf1, hits give low values
[6] = locus YBR023C, strain chs3, hits give low values
[7] = locus YBR171W, strain sec66, hits give low values
[8] = locus YBR231C, strain swc5, hits give low values
[9] = locus YBR279W, strain paf1, hits give low values
[10] = locus YCL011C, strain gbp2, hits give low values
[11] = locus YCL016C, strain dcc1, hits give low values
[12] = locus YCL069W, strain vba3, hits give low values
[13] = locus YCR088W, strain abp1, hits give low values
[14] = locus YDL005C, strain med2, hits give low values
[15] = locus YDL040C, strain nat1, hits give low values
[16] = locus YDR001C, strain nth1, hits give low values
[17] = locus YDR069C, strain doa4, hits give low values
[18] = locus YDR137W, strain rgp1, hits give low values
[19] = locus YDR159W, strain sac3, hits give low values
[20] = locus YDR297W, strain sur2, hits give low values
[21] = locus YDR334W, strain swr1, hits give low values
[22] = locus YDR335W, strain msn5, hits give low values
[23] = locus YDR392W, strain spt3, hits give low values
[24] = locus YEL003W, strain gim4, hits give low values
[25] = locus YEL037C, strain rad23, hits give low values
[26] = locus YEL061C, strain CIN8 (second series), hits give low values
[27] = locus YER015W, strain faa2, hits give low values
[28] = locus YER016W, strain bim1, hits give low values
[29] = locus YER111C, strain swi4, hits give low values
[30] = locus YER155C, strain BEM2 (second series), hits give low values
[31] = locus YFR010W, strain ubp6, hits give low values
[32] = locus YGL167C, strain pmr1, hits give low values
[33] = locus YGL173C, strain kem1, hits give low values
[34] = locus YGL227W, strain vid30, hits give low values
[35] = locus YGL240W, strain doc1, hits give low values
[36] = locus YGL253W, strain hxk2, hits give low values
[37] = locus YHR013C, strain ard1, hits give low values
[38] = locus YHR027C, strain rpn1, hits give low values
[39] = locus YHR030C, strain SLT2, hits give low values
[40] = locus YHR079C, strain IRE1, hits give low values
[41] = locus YHR142W, strain chs7, hits give low values
[42] = locus YJL092W, strain hpr5, hits give low values
[43] = locus YJL095W, strain BCK1 (second series), hits give low values
[44] = locus YJL095W, strain BCK1, hits give low values
[45] = locus YJL115W, strain asf1, hits give low values
[46] = locus YJL129C, strain trk1, hits give low values
[47] = locus YJL154C, strain vps35, hits give low values
[48] = locus YJL164C, strain tpk1, hits give low values
[49] = locus YJL166W, strain qcr8, hits give low values
[50] = locus YJR066W, strain TOR1, hits give low values
[51] = locus YKL160W, strain elf1, hits give low values
[52] = locus YKR026C, strain gcn3, hits give low values
[53] = locus YKR091W, strain srl3, hits give low values
[54] = locus YLL001W, strain dnm1, hits give low values
[55] = locus YLL026W, hits give low values
[56] = locus YLL041C, strain sdh2, hits give low values
[57] = locus YLR027C, strain aat2, hits give low values
[58] = locus YLR113W, strain HOG1, hits give low values
[59] = locus YLR221C, strain rsa3, hits give low values
[60] = locus YLR258W, strain gsy2, hits give low values
[61] = locus YLR262C, strain YPT6 (second series), hits give low values
[62] = locus YLR320W, strain mms22, hits give low values
[63] = locus YLR342W, strain FKS1, hits give low values
[64] = locus YLR357W, strain rsc2, hits give low values
[65] = locus YLR370C, strain arc18, hits give low values
[66] = locus YLR384C, strain iki3, hits give low values
[67] = locus YML120C, strain ndi1, hits give low values
[68] = locus YMR058W, strain fet3, hits give low values
[69] = locus YMR125W, strain sto1, hits give low values
[70] = locus YMR129W, hits give low values
[71] = locus YMR205C, strain PFK2, hits give low values
[72] = locus YMR231W, strain pep5, hits give low values
[73] = locus YNL071W, strain lat1, hits give low values
[74] = locus YNL183C, strain NPR1, hits give low values
[75] = locus YNL209W, strain ssb2, hits give low values
[76] = locus YNL248C, strain rpa49, hits give low values
[77] = locus YNL322C, strain KRE1 (second series), hits give low values
[78] = locus YNR049C, strain mso1, hits give low values
[79] = locus YOR001W, strain rrp6, hits give low values
[80] = locus YOR070C, strain gyp1, hits give low values
[81] = locus YOR080W, strain dia2, hits give low values
[82] = locus YOR083W, strain WHI5, hits give low values
[83] = locus YOR106W, strain vam3, hits give low values
[84] = locus YOR231W, strain MKK1, hits give low values
[85] = locus YOR265W, strain rbl2, hits give low values
[86] = locus YOR270C, strain vph1, hits give low values
[87] = locus YOR290C, strain snf2, hits give low values
[88] = locus YPL051W, strain arl3, hits give low values
[89] = locus YPL078C, strain atp4, hits give low values
[90] = locus YPL106C, strain sse1, hits give low values
[91] = locus YPL240C, strain hsp82, hits give low values
[92] = locus YPL256C, strain CLN2, hits give low values
[93] = locus YCL061C, strain MRC1, hits give low values

Measured: normalized growth

Cc1c(S(=O)(=O)O)oc2c1C(=O)C(=O)c1c-2ccc2c1CCCC2(C)C
active: [3] 0.92 | [5] 0.885 | [8] 0.889 | [10] 0.861 | [17] 0.874 | [18] 0.631 | [19] 0.808 | [23] 0.586 | [30] 0.779 | [35] 0.817 | [43] 0.912 | [46] 0.859 | [49] 0.893 | [51] 0.896 | [55] 0.924 | [57] 0.9 | [59] 0.891 | [61] 0.57 | [62] 0.871 | [67] 0.9 | [68] 0.839 | [70] 0.918 | [73] 0.726 | [82] 0.856 | [83] 0.821 | [88] 0.873 | [91] 0.921
inactive: [1] 0.946 | [2] 0.923 | [4] 0.954 | [6] 0.943 | [7] 0.937 | [9] 0.985 | [11] 0.958 | [12] 0.983 | [13] 0.946 | [14] 0.963 | [15] 0.959 | [16] 0.955 | locus YDR195W, strain ref2 0.974 | [20] 0.939 | [21] 0.924 | [22] 0.962 | [24] 0.928 | [25] 0.947 | [26] 0.956 | [27] 0.93 | [28] 0.94 | [29] 0.965 | [31] 0.943 | [32] 0.928 | [33] 0.965 | [34] 0.968 | [36] 0.982 | [37] 0.913 | [38] 0.962 | [39] 0.982 | [40] 0.959 | [41] 0.994 | [42] 0.956 | [44] 0.979 | [45] 0.952 | [47] 0.969 | [48] 0.918 | [50] 0.934 | [52] 0.932 | [53] 0.95 | [54] 0.962 | [56] 0.938 | [58] 0.967 | [60] 0.95 | [63] 0.916 | [64] 0.905 | [65] 0.949 | [66] 0.926 | [69] 1 | [71] 0.912 | [72] 0.933 | [74] 0.932 | [75] 0.955 | [76] 0.962 | [77] 0.916 | [78] 0.976 | [79] 0.935 | [80] 0.949 | [81] 0.93 | [84] 0.98 | [85] 0.937 | [86] 0.956 | [87] 0.95 | [89] 0.931 | [90] 0.857 | [92] 0.968

C[C@H]1COC2=C1C(=O)C(=O)c1c2ccc2c1CCCC2(C)C
active: [1] 0.859 | [2] 0.583 | [3] 0.858 | [4] 0.725 | [5] 0.534 | [6] 0.783 | [7] 0.808 | [8] 0.675 | [9] 0.725 | [10] 0.65 | [11] 0.691 | [93] 0.668 | [12] 0.659 | [13] 0.866 | [14] 0.828 | [15] 0.9 | [16] 0.913 | [17] 0.868 | [18] 0.23 | [19] 0.301 | locus YDR195W, strain ref2 0.823 | [20] 0.75 | [21] 0.729 | [22] 0.658 | [23] 0.0851 | [24] 0.77 | [25] 0.883 | [26] 0.527 | [27] 0.845 | [28] 0.666 | [29] 0.478 | [30] 0.334 | [31] 0.871 | [33] 0.801 | [34] 0.546 | [35] 0.649 | [36] 0.545 | [37] 0.604 | [38] 0.872 | [39] 0.139 | [40] 0.25 | [41] 0.379 | [42] 0.871 | [43] 0.408 | [44] 0.31 | [45] 0.886 | [46] 0.22 | [47] 0.913 | [48] 0.69 | [49] 0.349 | [50] 0.701 | [51] 0.462 | [52] 0.853 | [53] 0.893 | [54] 0.819 | [55] 0.843 | [56] 0.901 | [57] 0.662 | [58] 0.208 | [59] 0.662 | [60] 0.723 | [61] 0.2 | [62] 0.613 | [63] 0.626 | [65] 0.806 | [66] 0.904 | [67] 0.371 | [68] 0.619 | [69] 0.476 | [70] 0.824 | [71] 0.531 | [72] 0.714 | [73] 0.18 | [74] 0.666 | [75] 0.817 | [76] 0.735 | [77] 0.801 | [78] 0.903 | [79] 0.608 | [80] 0.752 | [81] 0.912 | [82] 0.712 | [83] 0.581 | [84] 0.213 | [85] 0.895 | [86] 0.543 | [87] 0.775 | [88] 0.549 | [89] 0.453 | [90] 0.537 | [91] 0.761 | [92] 0.19
inactive: [32] 0.936 | [64] 0.934

Cc1cccc2c3c(ccc12)C1=C(C(=O)C3=O)C(C)CO1 (stereo not given)
active: [39] 0.128 | [40] 0.174 | [44] 0.263 | [50] 0.756 | [58] 0.163 | [74] 0.72 | [84] 0.133 | [92] 0.141

Cc1coc2c1C(=O)C(=O)c1c-2ccc2c1CCCC2(C)C
active: [2] 0.869 | [5] 0.882 | [8] 0.815 | [11] 0.904 | [93] 0.91 | [18] 0.439 | [19] 0.582 | [23] 0.196 | [24] 0.903 | [26] 0.905 | [30] 0.592 | [35] 0.801 | [36] 0.828 | [37] 0.815 | [39] 0.81 | [41] 0.868 | [44] 0.855 | [46] 0.738 | [51] 0.886 | [54] 0.886 | [57] 0.911 | [58] 0.821 | [59] 0.873 | [61] 0.485 | [62] 0.79 | [63] 0.904 | [67] 0.905 | [71] 0.735 | [73] 0.766 | [74] 0.82 | [80] 0.911 | [83] 0.852 | [88] 0.913 | [89] 0.853
inactive: [1] 0.912 | [3] 0.936 | [4] 0.968 | [6] 0.951 | [7] 0.916 | [9] 0.944 | [10] 0.913 | [12] 0.95 | [13] 0.955 | [14] 0.945 | [15] 0.948 | [16] 0.949 | [17] 0.925 | locus YDR195W, strain ref2 0.989 | [20] 0.951 | [21] 0.923 | [22] 0.929 | [25] 0.947 | [27] 0.951 | [28] 0.926 | [29] 0.953 | [31] 0.902 | [32] 0.946 | [33] 0.97 | [34] 0.962 | [38] 0.957 | [40] 0.859 | [42] 0.94 | [43] 0.925 | [45] 0.953 | [47] 0.957 | [48] 0.927 | [49] 0.94 | locus YJL187C, strain SWE1, hits give low values 0.965 | [50] 0.835 | [52] 0.943 | [53] 0.946 | [55] 0.936 | [56] 0.958 | [60] 0.964 | [64] 1.07 | [65] 0.927 | [66] 0.96 | [68] 0.913 | [69] 0.975 | [70] 0.938 | [72] 0.953 | [75] 0.954 | [76] 1.03 | [77] 0.949 | [78] 0.954 | [79] 0.927 | [81] 0.949 | [82] 0.928 | [84] 0.867 | [85] 0.948 | [86] 0.809 | [87] 0.958 | [90] 0.852 | [91] 0.944 | [92] 0.894
